# Measurements from PubChem BioAssay (NCI).
# This is part of a sample that, as a whole, favours compounds with a hit. Of some 83,000 tested, about 20% had one in any assay.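 Single-concentration screen, 48 h exposure, 96-well plates. Endpoint: percent growth. Below 10 = active.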 Calls of active or inactive are those of the source.
# Test system: M14 melanoma
# Test: NCI-60 one-dose screen, 48 h (100 = growth as untreated, 0 = no growth, -100 = all killed)
# Details: 10 µM unless noted
row,SMILES,growth
1,COc1cc(NCCCN=C(N)N)c2ncccc2c1,100% (inactive)
2,ClCCN(CCCl)c1nc(Cl)c(C2CC(c3ccccc3)=NN2c2cc(Cl)cc(Cl)c2)s1 (stereo not drawn),108% (inactive)
3,CCCCCCCC(=O)OCC(=O)[C@]1(O)Cc2c(O)c3c(c(O)c2[C@@H](OC2CC(N)C(O)C(C)O2)C1)C(=O)c1c(OC)cccc1C3=O (stereo partly drawn),-69.8% (active)
4,COC[C@@H]1C[C@@]2(C)[C@@H](CC[C@@H]3[C@@H]2CC[C@@]2(C)[C@H]3CC[C@]2(C)O)CC1=O,94.5% (inactive)
5,C[C@]12CC[C@@H]3c4ccc(Oc5nc(N6CC6)nc(N6CC6)n5)cc4CC[C@H]3[C@@H]1CCC2=O,44.7% (inactive)
6,O=C1OCC2=C1C(c1ccccc1)c1cc3c(cc1N2)OCO3 (stereo not drawn),10% (inactive)
7,CCC1(C)CC(CCNCc2ccccc2O)(c2ccc(C)cc2)CCO1 (stereo not drawn),104% (inactive)
8,ClCCN(CCCl)Cc1ccc(Nc2ccnc3cc(Cl)ccc23)cc1,49.7% (inactive)
9,c1ccc(Nc2nc(-c3ccccc3)c[se]2)cc1,87.3% (inactive)
10,CCN(CC)CCOC(=O)C(OC(C)C)(c1ccccc1)c1ccccc1,110% (inactive)
11,CCCc1cc(O)c2c3c(c(=O)oc2c1)CN(C)CC3,16.4% (inactive)
12,ClCCN(CCCl)c1ccc(/C=N/Nc2ncnc3nc[nH]c23)cc1,76.7% (inactive)
13,CCC1(C(C)C)C(=O)NC(=S)NC1=O,106% (inactive)
14,CC(C)(N)Cc1ccccc1,105% (inactive)
15,CC1(C)N=C(N)N=C(N)N1c1cccc(CCCCc2ccc(Cl)c(S(=O)(=O)F)c2)c1,39% (inactive)
16,COc1cc(C=C2c3ccccc3C(=O)c3ccccc32)ccc1OCCCCOc1cc2c(cc1OC)C(=O)N1CCCC1C=N2 (stereo not drawn),-66.7% (active)
17,C[CH2][Sn]([Cl])([Cl])[CH2]C.Oc1ccccc1C=NCCN=Cc1ccccc1O,112% (inactive)
18,COc1ccc(O)c(CNC(=O)CN2CCCC2=O)c1,98% (inactive)
19,CCOC(=O)C(Cc1ccc(N(CCCl)CCCl)cc1)NC(=O)C(CC(C)C)NC(C)=O (stereo not drawn),-4.57% (active)

row,SMILES,growth
1,C[C@]12CC[C@H]3[C@@H](CC[C@]4(O)C[C@@H](O[C@@H]5O[C@H](CO)[C@@H](O[C@@H]6OC[C@@H](O)[C@H](O)[C@H]6O)[C@H](O)[C@H]5O)CC[C@]34C=O)[C@@]1(O)CC[C@@H]2C1=CC(=O)OC1,23.8% (inactive)
2,Clc1ccc2nnnn2n1,37.7% (inactive)
3,CC1(C)N=C(N)N=C(N)N1c1ccc(CCCCc2ccc(Cl)c(S(=O)(=O)F)c2)c(Cl)c1,20.7% (inactive)
4,CC(=O)[O][Hg][c]1c(N)c(C)cc(C)c1F,5.84% (active)
5,O=C(NCCN1CC1)C(=O)NCCN1CC1,92.9% (inactive)
6,[Au+].[N-]=C=O.c1ccc(CN2[CH-]N(Cc3ccccc3)C(c3ccccc3)=C2c2ccccc2)cc1,81.3% (inactive)
7,O=C(O)CNC(=O)C(Cl)(Cl)Cl,107% (inactive)
8,N#C[Se]Cc1cc(-c2ccccc2)n(-c2ccc(S(N)(=O)=O)cc2)n1,-62.2% (active)
9,CCCCCC1(CCBr)C(=O)NC(=O)NC1=O,112% (inactive)
10,O=C(O)C(O)C(O)C1[O][Sb]([c]2ccc([N+](=O)[O-])cc2)[O]C1CO (stereo not drawn),106% (inactive)
11,O=Cc1cn(Cc2ccc(Cl)cc2)c2ccccc12,83.8% (inactive)
12,COc1cc(NC(C)CCCNC2CN3CCC2CC3)c2ncccc2c1 (stereo not drawn),51.2% (inactive)
13,Cc1ccc(C(=O)NCCCOc2ccc(N)cc2Cl)cc1S(=O)(=O)F,97.8% (inactive)
14,CC(=O)OCC1O[C@@H]([S-])C(OC(C)=O)[C@H](OC(C)=O)[C@@H]1OC(C)=O.[Au+].c1ccc(CN2[CH-]N(Cc3ccccc3)C(c3ccccc3)=C2c2ccccc2)cc1,48.5% (inactive)
15,O=C(Nc1ccc(Cl)cc1)Nc1nccs1,18.1% (inactive)
16,Clc1ccc(COC(Cn2ccnc2)c2ccc(Cl)cc2Cl)cc1 (stereo not drawn),58.9% (inactive)
17,CC1CCCC(C[N+](C)(C)C)C1=O (stereo not drawn),101% (inactive)
18,CC(=O)/C=C/c1ccc2c(c1)OCO2,100% (inactive)
19,O=C(O)c1ccc([S-])cc1.[Au+].c1ccc(CN2[CH-]N(Cc3ccccc3)C(c3ccccc3)=C2c2ccccc2)cc1,-48.1% (active)
